Inconclusive results are not listed. The source made the active and inactive calls. The calls were made as follows, unless noted: active = hit-call score of the fitted dose curve at least 0.9, where 1 is the maximum; inconclusive = response in the unintended direction; inactive = score below 0.9.
read-out: Interleukin-8 (IL8), CXCL8 (gene 3576); test: BSK_3C_IL8: BioMAP Diversity Plus: 3C Assay for Interleukin-8 (IL8) Biomarker Activity (AID 2283020; active = hit-call score of the fitted dose curve at least 0.9, where 1 is the maximum; inactive = score below 0.9); conditions: primary human endothelial cells (HUVEC); actives raise or lower the signal
How it was run: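 ELISA read-out of IL-8 from human umbilical vein endothelium, measured 24 h after chemical dosing. Activity is expressed relative to DMSO negative control, with both increases and decreases fitted.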

Row | Structure (SMILES) | outcome | AC50
1 | CCCCOC(=O)CCCCCCCC(=O)OCCCC | inactive | 
2 | c1ccc(CCc2ccccc2)cc1 |  | 25.8 µM (active)
3 | C=C(C)[C@H]1CC=C(C)C(=O)C1 | inactive | 
4 | CC1(C)C2=CCCC(C)(C)[C@]23CC[C@H]1C3 |  | 20 µM (active)
5 | C=CC(C)(O)CCC=C(C)C (stereo not drawn) | inactive | 
6 | CS(=O)(=O)c1ccc(C2=C(c3ccccc3)C(=O)OC2)cc1 | inactive | 
7 | COc1cc(Cl)c(OC)cc1N | inactive | 

read-out: Monokine induced gamma interferon (MIG), CXCL9 (gene 4283); test: BSK_3C_MIG: BioMAP Diversity Plus: 3C Assay for Monokine induced gamma interferon (MIG) Biomarker Activity (AID 2283021; active = hit-call score of the fitted dose curve at least 0.9, where 1 is the maximum; inactive = score below 0.9); conditions: primary human endothelial cells (HUVEC); actives raise or lower the signal
How it was run: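 Read-out is ELISA detection of MIG on human umbilical vein endothelial cells, taken 24 h after dosing. Gain or loss of signal was scored relative to DMSO controls using bidirectional curve fitting.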

Row | Structure (SMILES) | outcome
8 | CCCCOC(=O)CCCCCCCC(=O)OCCCC | inactive
9 | C=C(C)[C@H]1CC=C(C)C(=O)C1 | inactive
10 | CC1(C)C2=CCCC(C)(C)[C@]23CC[C@H]1C3 | inactive
11 | C=CC(C)(O)CCC=C(C)C (stereo not drawn) | inactive
12 | CS(=O)(=O)c1ccc(C2=C(c3ccccc3)C(=O)OC2)cc1 | inactive
13 | COc1cc(Cl)c(OC)cc1N | inactive

molecular target: human Vitamin D Receptor (VDR), VDR (gene 7421) (UniProt P11473); test: ATG_VDR_TRANS: Attagene TRANS-FACTORIAL HepG2 Assay for human Vitamin D Receptor (VDR) (AID 2283022); conditions: not given
How it was run: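 Transactivation by an exogenous VDR-Gal4 chimera in transiently transfected HepG2 cells was measured as reporter transcript level 24 hours after chemical treatment. RT-PCR products were analysed by capillary electrophoresis and fitted in the positive direction relative to DMSO.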

Sequence of human Vitamin D Receptor (VDR), VDR (gene 7421) (P11473 whole entry, looked up, the tested form may be a part): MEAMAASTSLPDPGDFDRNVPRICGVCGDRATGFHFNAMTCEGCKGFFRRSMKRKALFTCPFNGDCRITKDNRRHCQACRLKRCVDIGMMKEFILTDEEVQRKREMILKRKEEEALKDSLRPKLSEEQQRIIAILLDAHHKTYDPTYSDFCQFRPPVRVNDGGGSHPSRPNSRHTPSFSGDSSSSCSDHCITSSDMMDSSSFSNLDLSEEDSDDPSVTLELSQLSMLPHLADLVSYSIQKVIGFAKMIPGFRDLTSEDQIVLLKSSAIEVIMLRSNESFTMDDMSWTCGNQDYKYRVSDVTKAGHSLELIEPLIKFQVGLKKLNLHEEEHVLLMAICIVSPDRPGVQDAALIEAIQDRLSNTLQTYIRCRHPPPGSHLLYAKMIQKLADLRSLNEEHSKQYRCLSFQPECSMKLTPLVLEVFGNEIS

Row | Structure (SMILES) | outcome
14 | CCCCOC(=O)CCCCCCCC(=O)OCCCC | inactive
15 | CC(=O)O[C@H]1C[C@@H]2CC[C@@]1(C)C2(C)C | inactive
16 | Nc1c(Cl)cc(Cl)cc1[N+](=O)[O-] | inactive
17 | COc1cc([C@@H]2c3cc4c(cc3[C@@H](O[C@@H]3O[C@@H]5CO[C@@H](C)O[C@H]5[C@H](O)[C@H]3O)[C@H]3COC(=O)[C@H]23)OCO4)cc(OC)c1O | inactive
18 | CC(C)C(OC(=O)c1ccccc1)C(C)(C)COC(=O)c1ccccc1 (stereo not drawn) | inactive
19 | COc1ccc(N)c([N+](=O)[O-])c1 | inactive
20 | CCOC(=O)CN | inactive
21 | CCCSc1ccc2nc(NC(=O)OC)[nH]c2c1 | inactive
22 | CCCCCCCCCCCCN1CCCCCC1=O | inactive
23 | C[Si](C)(C)O[Si](C)(C)C | inactive
24 | Nc1c(S(=O)(=O)O)cc(Br)c2c1C(=O)c1ccccc1C2=O | inactive
25 | O=C(O)CNc1ccccc1 | inactive
26 | C=C(C)[C@H]1CC=C(C)C(=O)C1 | inactive
27 | C=C(CC(=O)O)C(=O)O | inactive
28 | O=C(O)CCCCCCCCC(=O)O | inactive
29 | CCCCCCC(C)Nc1ccc(Nc2ccccc2)cc1 (stereo not drawn) | inactive
30 | COC(=O)Nc1ccc(Cl)c(Cl)c1 | inactive
31 | CCCC(=O)C(CC)Sc1ccoc1C (stereo not drawn) | inactive

Row | Structure (SMILES) | outcome
32 | COc1ccc(CCC(C)=O)cc1 | inactive
33 | O=C(Nc1ccc2c(c1)Cc1ccccc1-2)C(F)(F)F | inactive
34 | C=CC(C)(O)CCC=C(C)C (stereo not drawn) | inactive
35 | COc1cc(Cl)c(OC)cc1N | inactive
36 | C[C@H](CCC(=O)NCC(=O)O)[C@H]1CC[C@H]2[C@@H]3[C@H](O)C[C@@H]4C[C@H](O)CC[C@]4(C)[C@H]3C[C@H](O)[C@]12C | inactive
37 | CCCCCCCCCC(C)C=O (stereo not drawn) | inactive
38 | CC(C)NCC(O)COc1ccc(CC(N)=O)cc1 (stereo not drawn) | inactive
39 | CSc1c(Cl)c(Cl)c(Cl)c(Cl)c1Cl | inactive
40 | N#Cc1ccc(CC(=O)c2cccc(C(F)(F)F)c2)cc1 | inactive
41 | Nc1ccc(N)c2c1C(=O)c1ccccc1C2=O | inactive
42 | CC(C)=CCCC(C)CCOC=O (stereo not drawn) | inactive
43 | NCCNc1cccc2ccccc12 | inactive
44 | c1ccc(CN(Cc2ccccc2)Cc2ccccc2)cc1 | inactive
45 | Cc1ccc(C)o1 | inactive
46 | COc1ccc(CCO)cc1 | inactive
47 | C=CCCC(=O)/C=C/C1C(C)=CCCC1(C)C (stereo not drawn) | inactive
48 | COS(=O)(=O)O | inactive
